# Test results published in article PMC11062922 (Nature Chemical Biology, 2023).
# Where two headings read alike, the source gives them in different places.
# How the values were obtained:
# AAK1 = system: AAK1; set-up: species or system human, MV4-11 + K-562 + COLO205 + SK-N-BE2 + OVCAR-8; conditions: read-out: apparent Kd, n = 1
# BMP2K = system: BMP2K; set-up: species or system human, MV4-11 + K-562 + COLO205 + SK-N-BE2 + OVCAR-8; conditions: read-out: apparent Kd, n = 1
# CLK1 = system: CLK1; set-up: species or system human, MV4-11 + K-562 + COLO205 + SK-N-BE2 + OVCAR-8; conditions: read-out: apparent Kd; compound concentrations: 100 nM and 1000 nM (sheet 'Samples'), CATDS: 0.227495449578137; n = 1
# CLK4 = system: CLK4; set-up: species or system human, MV4-11 + K-562 + COLO205 + SK-N-BE2 + OVCAR-8; conditions: read-out: apparent Kd; compound concentrations: 100 nM and 1000 nM (sheet 'Samples'), CATDS: 0.59916054369274396; n = 1
# CSNK2A1;CSNK2A3 = system: CSNK2A1;CSNK2A3; set-up: species or system human, MV4-11 + K-562 + COLO205 + SK-N-BE2 + OVCAR-8; conditions: read-out: apparent Kd, n = 1
# CSNK2A2 = system: CSNK2A2; set-up: species or system human, MV4-11 + K-562 + COLO205 + SK-N-BE2 + OVCAR-8; conditions: read-out: apparent Kd, compound concentrations: 100 nM and 1000 nM (sheet 'Samples'), n = 1
# Q6ZSR9 = Q6ZSR9 (human, UniProt Q6ZSR9); set-up: species or system MV4-11 + K-562 + COLO205 + SK-N-BE2 + OVCAR-8; conditions: read-out: apparent Kd, n = 1
# GAK = system: GAK; set-up: species or system human, MV4-11 + K-562 + COLO205 + SK-N-BE2 + OVCAR-8; conditions: read-out: apparent Kd, n = 1
# NUAK1 = system: NUAK1; set-up: species or system human, MV4-11 + K-562 + COLO205 + SK-N-BE2 + OVCAR-8; conditions: read-out: apparent Kd, n = 1
# PAK4 = system: PAK4; set-up: species or system human, MV4-11 + K-562 + COLO205 + SK-N-BE2 + OVCAR-8; conditions: read-out: apparent Kd, n = 1
# SIK2 = system: SIK2; set-up: species or system human, MV4-11 + K-562 + COLO205 + SK-N-BE2 + OVCAR-8; conditions: read-out: apparent Kd, n = 1
# FLT4 = system: FLT4; set-up: species or system human, MV4-11 + K-562 + COLO205 + SK-N-BE2 + OVCAR-8; conditions: read-out: apparent Kd, n = 1
# GSK3A = system: GSK3A; set-up: species or system human, MV4-11 + K-562 + COLO205 + SK-N-BE2 + OVCAR-8; conditions: read-out: apparent Kd; compound concentrations: 100 nM and 1000 nM (sheet 'Samples'), CATDS: 2.6961640495366201E-2; n = 1
# GSK3B = system: GSK3B; set-up: species or system human, MV4-11 + K-562 + COLO205 + SK-N-BE2 + OVCAR-8; conditions: read-out: apparent Kd; compound concentrations: 100 nM and 1000 nM (sheet 'Samples'), CATDS: 2.05762593754709E-2; n = 1
# MELK = system: MELK; set-up: species or system human, MV4-11 + K-562 + COLO205 + SK-N-BE2 + OVCAR-8; conditions: read-out: apparent Kd; compound concentrations: 100 nM and 1000 nM (sheet 'Samples'), CATDS: 1.3446305906565099E-2; n = 1
# PKN1 = system: PKN1; set-up: species or system human, MV4-11 + K-562 + COLO205 + SK-N-BE2 + OVCAR-8; conditions: read-out: apparent Kd; compound concentrations: 100 nM and 1000 nM (sheet 'Samples'), CATDS: 1.2984656701456401E-2; n = 1
# PKN3 = system: PKN3; set-up: species or system human, MV4-11 + K-562 + COLO205 + SK-N-BE2 + OVCAR-8; conditions: read-out: apparent Kd; compound concentrations: 100 nM and 1000 nM (sheet 'Samples'), CATDS: 6.8634871166861197E-3; n = 1
# PRKAG1 = system: PRKAG1; set-up: species or system human, MV4-11 + K-562 + COLO205 + SK-N-BE2 + OVCAR-8; conditions: read-out: apparent Kd; compound concentrations: 100 nM and 1000 nM (sheet 'Samples'), CATDS: 1.7529215817932601E-2; n = 1
# RET = system: RET; set-up: species or system human, MV4-11 + K-562 + COLO205 + SK-N-BE2 + OVCAR-8; conditions: read-out: apparent Kd; compound concentrations: 100 nM and 1000 nM (sheet 'Samples'), CATDS: 2.8395704553292499E-2; n = 1
# [1] = compound concentrations:100 nM and 1000 nM (sheet 'Samples')
# Q6ZSR9, sequence (Q6ZSR9 whole entry, looked up): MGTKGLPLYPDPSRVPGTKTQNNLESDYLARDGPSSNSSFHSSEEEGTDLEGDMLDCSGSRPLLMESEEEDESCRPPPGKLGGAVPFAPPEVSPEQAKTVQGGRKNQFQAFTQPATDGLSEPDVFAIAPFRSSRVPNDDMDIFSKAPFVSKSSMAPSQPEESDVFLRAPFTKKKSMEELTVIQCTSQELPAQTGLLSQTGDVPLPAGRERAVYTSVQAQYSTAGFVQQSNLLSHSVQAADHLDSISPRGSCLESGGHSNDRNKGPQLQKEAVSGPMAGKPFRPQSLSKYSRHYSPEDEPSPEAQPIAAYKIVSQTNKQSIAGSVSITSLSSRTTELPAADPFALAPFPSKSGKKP
smiles,measurement,setting,value
O=C1N=C(NCc2cccs2)O/C1=C\c1ccc2ncccc2c1 [RO4624208-000],potency estimated from few doses,"AAK1; compound concentrations: 100 nM and 1000 nM (sheet 'Samples'), CATDS: 0.10731748351682301",0.135 µM
same,potency estimated from few doses,"BMP2K; compound concentrations: 100 nM and 1000 nM (sheet 'Samples'), CATDS: 4.6084247955460698E-2",1.92 µM
same,potency estimated from few doses,CLK1,0.0237 µM
same,potency estimated from few doses,CLK4,0.00427 µM
same,potency estimated from few doses,"CSNK2A1;CSNK2A3; compound concentrations: 100 nM and 1000 nM (sheet 'Samples'), CATDS: 6.2614032961525998E-2",0.629 µM
same,potency estimated from few doses,CSNK2A2; CATDS: 6.3902524713508005E-2,0.59 µM
same,potency estimated from few doses,"Q6ZSR9; compound concentrations: 100 nM and 1000 nM (sheet 'Samples'), CATDS: 0.11947964791327",0.103 µM
CCCc1cc(N2CCCN(C)CC2)nc2sc3c(N)ncnc3c12 [BI00604564],potency estimated from few doses,"AAK1; compound concentrations: 100 nM and 1000 nM (sheet 'Samples'), CATDS: 0.13729874027545599",1.99 µM
same,potency estimated from few doses,"GAK; compound concentrations: 100 nM and 1000 nM (sheet 'Samples'), CATDS: 0.27765104438225702",0.516 µM
same,potency estimated from few doses,"Q6ZSR9; compound concentrations: 100 nM and 1000 nM (sheet 'Samples'), CATDS: 0.16382983501134099",1.31 µM
Cc1cccc(Nc2nc(N[C@H]3CCNC3)ncc2C(N)=O)c1.Cl [GSK2197149A],potency estimated from few doses,AAK1; [1],0.0646 µM
same,potency estimated from few doses,BMP2K; [1],0.54 µM
same,potency estimated from few doses,CSNK2A1;CSNK2A3; [1],2.15 µM
same,potency estimated from few doses,GAK; [1],0.343 µM
same,potency estimated from few doses,NUAK1; [1],1.69 µM
same,potency estimated from few doses,PAK4; [1],0.562 µM
same,potency estimated from few doses,Q6ZSR9; [1],0.0856 µM
same,potency estimated from few doses,SIK2; [1],0.603 µM
O=C(O)C(F)(F)F.O=C(O)C(F)(F)F.O=c1[nH]ccc2nc(N[C@@H]3CCCNC3)nc(Nc3ccc(S(=O)(=O)N4CCOCC4)cc3)c12.O=c1[nH]ccc2nc(N[C@@H]3CCCNC3)nc(Nc3ccc(S(=O)(=O)N4CCOCC4)cc3)c12 [GSK2177277A],potency estimated from few doses,"AAK1; compound concentrations: 100 nM and 1000 nM (sheet 'Samples'), CATDS: 1.8142496176493599E-2",0.0641 µM
same,potency estimated from few doses,"BMP2K; compound concentrations: 100 nM and 1000 nM (sheet 'Samples'), CATDS: 3.1293832570600401E-2",0.0236 µM
same,potency estimated from few doses,"CSNK2A1;CSNK2A3; compound concentrations: 100 nM and 1000 nM (sheet 'Samples'), CATDS: 9.7881749935300605E-3",0.292 µM
same,potency estimated from few doses,CSNK2A2; CATDS: 1.40967137709553E-2,0.111 µM
same,potency estimated from few doses,"FLT4; compound concentrations: 100 nM and 1000 nM (sheet 'Samples'), CATDS: 8.0407033957096193E-3",0.563 µM
same,potency estimated from few doses,"GAK; compound concentrations: 100 nM and 1000 nM (sheet 'Samples'), CATDS: 7.9677595893025404E-3",0.583 µM
same,potency estimated from few doses,GSK3A,0.0304 µM
same,potency estimated from few doses,GSK3B,0.0498 µM
same,potency estimated from few doses,MELK,0.125 µM
same,potency estimated from few doses,"NUAK1; compound concentrations: 100 nM and 1000 nM (sheet 'Samples'), CATDS: 0.191214314920645",0.00202 µM
same,potency estimated from few doses,"PAK4; compound concentrations: 100 nM and 1000 nM (sheet 'Samples'), CATDS: 1.6910585220633E-2",0.0742 µM
same,potency estimated from few doses,PKN1,0.136 µM
same,potency estimated from few doses,PKN3,1.09 µM
same,potency estimated from few doses,PRKAG1,0.0688 µM
same,potency estimated from few doses,"Q6ZSR9; compound concentrations: 100 nM and 1000 nM (sheet 'Samples'), CATDS: 1.64498976329738E-2",0.0787 µM
same,potency estimated from few doses,RET,0.0278 µM
same,potency estimated from few doses,"SIK2; compound concentrations: 100 nM and 1000 nM (sheet 'Samples'), CATDS: 1.8714442667333402E-2",0.0601 µM
Cc1ccccc1C1=C(c2cn(C)c3ccccc23)C(=O)NC1=O [RO0317612-000],potency estimated from few doses,"AAK1; compound concentrations: 100 nM and 1000 nM (sheet 'Samples'), CATDS: 0.12392874635964",1.65 µM
CN(C)CCNC(=O)Nc1ccc(N(C)c2ccnc(Nc3ccc(CS(C)(=O)=O)cc3)n2)cc1.Cl [GW830900A],potency estimated from few doses,AAK1; [1],0.82 µM
same,potency estimated from few doses,BMP2K; [1],1.22 µM
same,potency estimated from few doses,FLT4; [1],1.24 µM
same,potency estimated from few doses,GAK; [1],1.45 µM
same,potency estimated from few doses,NUAK1; [1],1.75 µM
same,potency estimated from few doses,Q6ZSR9; [1],0.939 µM
NC(=O)c1cc(-c2ccccc2)cc2c(C3CCNCC3)c[nH]c12 [GSK301362A],potency estimated from few doses,AAK1; [1],1.98 µM
